Measured values published in the supplement of paper PMC8728848.
The sample as a whole holds a higher share of the strongest signals than the screen did.

How the values were obtained:
Experiment in all cases: glycan array binding signal (z-score within array); higher = stronger binding
Details in all cases: glycan notation: IUPAC condensed, linker removed
Fuc(a1-2)Gal = target: Fuc(a1-2)Gal
Method in brief: (§1)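 From the Consortium for Functional Glycomics database, 3228 arrays were curated, keeping only those whose protein sequence was available. Binding is given as a within-array Z-score averaged across arrays sharing a protein sequence and across linkers. Negative Z-scores can be read as non-binding.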

[1] = target: Fuc(a1-2)Gal(b1-3)GalNAc(b1-3)Gal
Method in brief: as §1

[2] = target: Fuc(a1-2)Gal(b1-4)[Fuc(a1-3)]GlcNAc
Method in brief: as §1

[3] = target: Fuc(a1-2)Gal(b1-4)[Fuc(a1-3)]GlcNAc(b1-2)Man(a1-3)[Fuc(a1-2)Gal(b1-4)[Fuc(a1-3)]GlcNAc(b1-2)Man(a1-6)]Man(b1-4)GlcNAc(b1-4)[Fuc(a1-6)]GlcNAc
Method in brief: as §1

Fuc(a1-2)[Gal(a1-3)]Gal = target: Fuc(a1-2)[Gal(a1-3)]Gal
Method in brief: as §1

[4] = target: Fuc(a1-2)[Gal(a1-3)]Gal(b1-3)GlcNAc(b1-6)GalNAc
Method in brief: as §1

[5] = target: Fuc(a1-2)[Gal(a1-3)]Gal(b1-4)GlcNAc(b1-2)Man
Method in brief: as §1

[6] = target: Fuc(a1-2)[GalNAc(a1-3)]Gal
Method in brief: as §1

[7] = target: Fuc(a1-2)[GalNAc(a1-3)]Gal(b1-4)Glc
Method in brief: as §1

[8] = target: Fuc(a1-2)[GalNAc(a1-3)]Gal(b1-4)GlcNAc
Method in brief: as §1

[9] = target: Fuc(a1-2)[GalNAc(a1-3)]Gal(b1-4)GlcNAc(b1-2)Man(a1-3)[Fuc(a1-2)[GalNAc(a1-3)]Gal(b1-4)GlcNAc(b1-2)Man(a1-6)]Man(b1-4)GlcNAc(b1-4)[Fuc(a1-6)]GlcNAc
Method in brief: as §1

[10] = target: Fuc(a1-2)[GalNAc(a1-3)]Gal(b1-4)GlcNAc(b1-3)GalNAc
Method in brief: as §1

[11] = target: Fuc(a1-3)[Gal(b1-4)]Glc6S
Method in brief: as §1

[12] = target: Fuc(a1-3)[GalNAc(b1-4)]GlcNAc
Method in brief: as §1

Fuc(a1-4)GlcNAc = target: Fuc(a1-4)GlcNAc
Method in brief: as §1

[13] = target: Gal(a1-3)Gal(b1-3)GlcNAc(b1-3)GalNAc
Method in brief: as §1

[14] = target: Gal(a1-3)Gal(b1-4)GlcNAc(b1-6)GalNAc
Method in brief: as §1

[15] = target: Gal(a1-4)Gal(b1-4)GlcNAc(b1-2)Man(a1-3)[Gal(a1-4)Gal(b1-4)GlcNAc(b1-2)Man(a1-6)]Man(b1-4)GlcNAc(b1-4)GlcNAc
Method in brief: as §1

Gal(b1-3)Gal(b1-4)GlcNAc = target: Gal(b1-3)Gal(b1-4)GlcNAc
Method in brief: as §1

[16] = target: Gal(b1-3)GlcNAc(b1-2)Man(a1-3)[Gal(b1-3)GlcNAc(b1-2)Man(a1-6)]Man(b1-4)GlcNAc(b1-4)GlcNAc
Method in brief: as §1

[17] = target: Gal(b1-3)GlcNAc(b1-3)Gal(b1-4)GlcNAc(b1-2)Man(a1-3)[Gal(b1-3)GlcNAc(b1-3)Gal(b1-4)GlcNAc(b1-2)Man(a1-6)]Man(b1-4)GlcNAc(b1-4)GlcNAc
Method in brief: as §1

[18] = target: Gal(b1-3)[Fuc(a1-4)]GlcNAc(b1-2)Man
Method in brief: as §1

[19] = target: Gal(b1-3)[Fuc(a1-4)]GlcNAc(b1-3)Gal(b1-3)[Fuc(a1-4)]GlcNAc
Method in brief: as §1

[20] = target: Gal(b1-3)[Neu5Ac(b2-6)]GalNAc
Method in brief: as §1

Gal(b1-4)Glc = target: Gal(b1-4)Glc
Method in brief: as §1

Gal(b1-4)GlcNAc(b1-2)Man = target: Gal(b1-4)GlcNAc(b1-2)Man
Method in brief: as §1

[21] = target: Gal(b1-4)GlcNAc(b1-2)Man(a1-6)Man(b1-4)GlcNAc(b1-4)GlcNAc
Method in brief: as §1

[22] = target: Gal(b1-4)GlcNAc(b1-3)Gal(b1-4)GlcNAc(b1-3)Gal(b1-4)GlcNAc(b1-2)Man(a1-3)[Gal(b1-4)GlcNAc(b1-3)Gal(b1-4)GlcNAc(b1-3)Gal(b1-4)GlcNAc(b1-2)Man(a1-6)]Man(b1-4)GlcNAc(b1-4)[Fuc(a1-6)]GlcNAc
Method in brief: as §1

[23] = target: Gal(b1-4)GlcNAc(b1-3)Gal(b1-4)GlcNAc(b1-3)Gal(b1-4)GlcNAc(b1-2)[Gal(b1-4)GlcNAc(b1-3)Gal(b1-4)GlcNAc(b1-3)Gal(b1-4)GlcNAc(b1-6)]Man(a1-6)[Gal(b1-4)GlcNAc(b1-3)Gal(b1-4)GlcNAc(b1-3)Gal(b1-4)GlcNAc(b1-2)Man(a1-3)]Man(b1-4)GlcNAc(b1-4)[Fuc(a1-6)]GlcNAc
Method in brief: as §1

B1: LBL-152 (Laetiporus bicolor), B0D650 (protein)
chain: MSNEYNPPLGIAFRLCGLASDRVLFSRVSPSPEVFHHPKSEVYPDQWFVAIPGSGQNAGCYAIKSKNTGKVLFSRMSPDPRVGHIDGDGKYPDNWFKFEAGSGKYAGYFRLRAVASDTVLVSRTSTGTDTQVINYPATSAKYDDQYFTILFDHHHHHH
For B1, the “glycan array binding signal (z-score)” value (Fuc(a1-2)Gal) was -0.151, the “glycan array binding signal (z-score)” value [1] was -0.162 and the “glycan array binding signal (z-score)” value [2] was -0.157. For the same binder, the “glycan array binding signal (z-score)” value [3] was -0.147, the “glycan array binding signal (z-score)” value (Fuc(a1-2)[Gal(a1-3)]Gal) was -0.145 and the “glycan array binding signal (z-score)” value [4] was -0.156. For the same binder, the “glycan array binding signal (z-score)” value [5] was -0.153, the “glycan array binding signal (z-score)” value [6] was -0.151 and the “glycan array binding signal (z-score)” value [7] was -0.157. For the same binder, the “glycan array binding signal (z-score)” value [8] was -0.156, the “glycan array binding signal (z-score)” value [9] was -0.156 and the “glycan array binding signal (z-score)” value [10] was -0.155. For the same binder, the “glycan array binding signal (z-score)” value [11] was -0.156, the “glycan array binding signal (z-score)” value [12] was -0.141 and the “glycan array binding signal (z-score)” value (Fuc(a1-4)GlcNAc) was -0.151. The “glycan array binding signal (z-score)” value [13] was -0.158, the “glycan array binding signal (z-score)” value [14] was -0.162 and the “glycan array binding signal (z-score)” value [15] was -0.132. For the same binder, the “glycan array binding signal (z-score)” value (Gal(b1-3)Gal(b1-4)GlcNAc) was -0.158, the “glycan array binding signal (z-score)” value [16] was -0.154 and the “glycan array binding signal (z-score)” value [17] was -0.136. The “glycan array binding signal (z-score)” value [18] was -0.159, the “glycan array binding signal (z-score)” value [19] was -0.16 and the “glycan array binding signal (z-score)” value [20] was -0.154. For the same binder, the “glycan array binding signal (z-score)” value (Gal(b1-4)Glc) was -0.156, the “glycan array binding signal (z-score)” value (Gal(b1-4)GlcNAc(b1-2)Man) was -0.148 and the “glycan array binding signal (z-score)” value [21] was -0.156. For the same binder, the “glycan array binding signal (z-score)” value [22] was 5.46 and the “glycan array binding signal (z-score)” value [23] was 4.41.
